Screens as filed in PubChem.
MEKK3 PB1 HTS: modulators (inhibitors or enhancers) of MEK5 binding to human MEKK3 PB1 domain | binding response (% of control), % at 10 µM | bead-based flow cytometry, Alexa488-MEK5 binding to MEKK3; actives lie on both sides; 0 = blocked by unlabeled MEK5, 100 = vehicle | 1.4% of 290,000 active | Q99759 | AID 1529;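 active = binding response more than 3 SD above or below the average of its plate-row segment, actives on both sides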;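 note: Alexa488 bead fluorescence after subtracting the streptavidin-only scavenger bead signal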
Target sequence (Q99759 whole entry, looked up, the tested form may be a part): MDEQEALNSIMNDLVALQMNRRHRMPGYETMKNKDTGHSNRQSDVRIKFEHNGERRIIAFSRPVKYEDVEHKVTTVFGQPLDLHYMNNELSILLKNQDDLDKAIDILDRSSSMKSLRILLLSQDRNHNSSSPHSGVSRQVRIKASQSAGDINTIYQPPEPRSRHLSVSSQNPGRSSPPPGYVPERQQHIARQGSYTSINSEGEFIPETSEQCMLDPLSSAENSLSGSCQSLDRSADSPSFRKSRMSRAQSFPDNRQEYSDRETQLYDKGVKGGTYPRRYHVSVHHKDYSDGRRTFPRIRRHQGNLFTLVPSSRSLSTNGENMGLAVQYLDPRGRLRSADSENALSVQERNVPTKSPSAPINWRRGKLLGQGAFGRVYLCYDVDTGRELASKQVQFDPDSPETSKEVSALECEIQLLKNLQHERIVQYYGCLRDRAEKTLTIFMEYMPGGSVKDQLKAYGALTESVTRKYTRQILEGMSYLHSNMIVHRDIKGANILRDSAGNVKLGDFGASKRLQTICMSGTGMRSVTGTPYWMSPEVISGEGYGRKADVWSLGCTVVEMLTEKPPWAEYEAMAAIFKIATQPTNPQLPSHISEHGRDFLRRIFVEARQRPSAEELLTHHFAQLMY
CHT inh: inhibits the human high affinity choline transporter. Q9GZV3. CHT-expressing cells, membrane potential dye, choline response; stronger effect = lower value. B-score at 10 µM. 0.86% of 310,000 active. AID 488975;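 active = B-score over 3 SD under the library average, and starting fluorescence ratio not unusually high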;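 note: choline stimulus applied at its EC90 after an EC20 pre-addition; B-score computed on integrated fluorescence ratio after choline addition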
Mot1-301 SUMO: inhibitors of SUMOylation pathway: yeast Mot1-301 growth rescue | S. cerevisiae Mot1-301 growth rescue, ATP luminescence, 38.5C; percent above DMSO median, 100 means doubled | growth rescue, % at 18.8 µM | 1% of 320,000 active;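 active = every valid replicate shows activation above 250% relative to neutral control wells; inactive = the rest, any valid replicate at or below 250%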;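 note: OY570 slx delta 5 strain wells were the positive control but not used for scaling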
MEKK2 WT-MEK5: raises or lowers MEK5 binding to wildtype human MEKK2 PB1 domain. bead flow cytometry, Alexa488-MEK5 binding to MEKK2 WT; actives lie on both sides. Q9Y2U5. binding response (% of control), % at 10 µM. 1.1% of 290,000 active; in the data active = binding response below about 67% or above about 130%
CHT allo act: allosteric activators of human choline transporter CHT; 0.49% of 310,000 active; AID 488977; Q9GZV3; CHT-expressing cells, membrane potential dye, choline EC20; stronger effect = higher value; LV-AA mutant CHT in HEK293 cells; B-score at 10 µM;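 active = initial fluorescence not abnormally high and integrated response B-score, plate-corrected, over 3 SD above library mean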
MEKK2mut PB1 HTS: signal of MEK5 binding to mutant human MEKK2 PB1 domain. bead flow cytometry, Alexa488-MEK5 binding to MEKK2 mutant. percent response, % at 10 µM. 0.35% of 290,000 active; in the data active = percent response above about 24%, passing the limit was not always enough
MEKK2wt confirm: raises or lowers MEK5 binding to wildtype human MEKK2, retest; shares compounds with MEKK3 PB1 HTS; bead flow cytometry, Alexa488-MEK5 binding to MEKK2 WT; actives lie on both sides; binding response (% of control), % at 10 µM; 2.4% of 5,900 active; AID 1892; in the data active = binding response below about 16% or above about 210%; inactive = in between
MEKK2mut-MEK5: signal of MEK5 binding to mutant human MEKK2, retest; AID 1893; 2% of 5,900 active; shares compounds with MEKK3 PB1 HTS; bead flow cytometry, Alexa488-MEK5 binding to MEKK2 mutant; percent response, % at 10 µM; in the data active = percent response mostly above about 71%, no sharp cut-off; inactive = mostly below about 38%;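 note: higher means compound restores mutant binding toward wildtype level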
MEKK3-MEK5 inh: confirmation of inhibitors of MEK5 binding to human MEKK3 | shares compounds with MEKK3 PB1 HTS | bead flow cytometry, Alexa488-MEK5 binding to MEKK3; stronger effect = lower value | binding response (% of control), % at 10 µM | 1.8% of 5,900 active;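 active = binding response below 72% of control, or above a set upper limit, though filed actives all read lower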;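 note: 100% = DMSO only wells and 0% = binding blocked by excess unlabeled MEK5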
* marks the source's active call; other numbers are inactive results; i = inactive; · = no result given; [ ] = remark or other dose. This is a sample that favours compounds with a hit; in the whole collection about 4.1% have one here.

SMILES	MEKK3 PB1 HTS	CHT inh	Mot1-301 SUMO	MEKK2 WT-MEK5	CHT allo act	MEKK2mut PB1 HTS	MEKK2wt confirm	MEKK2mut-MEK5	MEKK3-MEK5 inh
CC(C)CC1NC(=O)c2ccc(Cl)cc2-n2c1nc1ccc(Cl)cc1c2=O (centres undefined)	·	·	1	·	·	·	·	·	·
Cc1noc(C)c1NC(=O)Nc1ccc2c(c1)C(=O)N([C@H](C)CO)C[C@H](C)[C@@H](CN(C)C(=O)Nc1c(C)noc1C)O2	·	·	-1	·	·	·	·	·	·
CC1CCN(CCCNC(=O)c2ccc(Cn3c(=S)[nH]c4ccc(Br)cc4c3=O)cc2)CC1	103	i	-3	166*	i	38	190	50	108
c1ccc(-n2nnnc2Oc2cccc3cccnc23)cc1	0.0*[inhibitor]	i	-2	-8.0*[inhibitor]	i	-25	97	-5	103
CCCNC(=S)N1CCC(NC(=O)c2ccc(C)cc2)CC1	104	i	22	107	i	11	·	·	·
Cc1ccc(S(=O)(=O)CCC(=O)OCC(=O)c2cc(C)ccc2C)cc1	·	i	-4	·	i	·	·	·	·
C#CCOCCOCCOCCNc1nc(N2CCN(C(=O)[C@H]([C@@H](C)CC)n3cc([C@@H](N)Cc4ccc(O)cc4)nn3)CC2)nc(N2CCN(C(=O)[C@H](CCCCN)n3cc([C@@H](N)CO)nn3)CC2)n1	110	i	-23	171*	i	46	189	132*	113
O=C(NCCNC(=O)c1ccccn1)c1ccc(-c2ccccc2)cc1	107	i	3	106	i	12	·	·	·
NC(=O)CN1CCCN(S(=O)(=O)c2ccc(Br)cc2)CC1	2.0*[inhibitor]	i	-3	3.0*[inhibitor]	i	-24	100	-4	98
CC(=O)OCCOc1nc(N(C)C)nc(N(C)C)n1	91	i	-1	92	i	-7	·	·	·
Cc1cc(C(C)(C)C)ccc1OCCOCCN1CCCC1	136*	i	14	110	i	1	108	-2	100
Cc1cc(C)c([N+](=O)[O-])cc1-c1ccc(/C=N/c2c(-c3ccco3)nc3ccccn23)o1	89	i	-1	-3.0*[inhibitor]	i	-2	79	-5	82
O=C(Oc1ccc2c(=O)c(Oc3ccc4ccccc4c3)coc2c1)c1ccco1	108	i	13	102	i	8	·	·	·
O=C(/C=C/c1ccc(Cl)c([N+](=O)[O-])c1)Nc1cccc(NC(=O)c2ccco2)c1	143*	i	8	112	i	0	107	1	103
O=S(=O)(Nc1cccc(-n2cnnn2)c1)c1ccccc1F	99	i	14	101	i	3	·	·	·
Cc1ccc(Oc2nc3ccccn3c(=O)c2/C=C(\C#N)C(=O)Nc2c(C)n(C)n(-c3ccccc3)c2=O)c(C)c1	74*[inhibitor]	i	-19	97	i	-1	111	16	104
O=C(NNc1cc(Cl)ccc1Cl)c1c(F)cccc1Cl	129*	i	26	124	i	25	108	5	106
COCCn1c(C)cc(C(=O)CSc2ccc(NC(C)=O)cc2)c1C	93	i	-16	95	i	-3	·	·	·
CC(C)CNC1=CC(=O)CC(c2ccco2)C1 (centres undefined)	96	i	13	97	i	-3	·	·	·
CCOC(=O)C1CCN(C(=O)CCc2ccc(S(=O)(=O)NCC(C)C)cc2)CC1	114	i	-2	113	i	26*	117	4	102
CC(C)N(C(=O)[C@H]1CC(CC(=O)NCCC2=CCCCC2)C(=O)N2CCc3c([nH]c4ccccc34)[C@]12C)C(C)C (some centres undefined)	·	·	13	·	·	·	·	·	·
CCN(CC)CCN(Cc1cc2cc3c(cc2[nH]c1=O)OCCO3)C(=S)NCCCN(C)C	111	i	-1	138*	i	22	112	6	103
Cc1onc(-c2ccccc2Cl)c1C(=O)N(C)Cc1ccccc1	103	i	414	105	i	4	·	·	·
O=C(CN1CCN(S(=O)(=O)c2ccc(Br)cc2)CC1)N/N=C/c1ccco1	162*	i	-6	108	i	1	103	5	100
O=C(O)c1ccc(/C=N/NC(=O)C2CC2(c2ccccc2)c2ccccc2)cc1 (centres undefined)	153*	i	-7	117	i	5	95	-7	98
SMILES	MEKK3 PB1 HTS	CHT inh	Mot1-301 SUMO	MEKK2 WT-MEK5	CHT allo act	MEKK2mut PB1 HTS	MEKK2wt confirm	MEKK2mut-MEK5	MEKK3-MEK5 inh
COc1cc(NC(=S)NCc2ccc(S(N)(=O)=O)cc2)c(OC)cc1Cl	59*[inhibitor]	i	-14	102	i	0	103	3	101
CCOC(=O)c1cnc2cc(C)nn2c1-c1ccccc1	101	i	-8	101	i	0	·	·	·
Cc1ccc[n+](CC(=O)c2ccccc2)c1	105	i	-2	104	i	7	·	·	·
CCOCCCN(C)C1CCN(C(=O)c2oc3ccccc3c2NC(=O)Cc2ccc(F)cc2)CC1	102	i	-12	109	i	5	·	·	·
CCOC(=O)c1c(CN2CCN(Cc3ccccc3)CC2)n(C)c2cc(Br)c(OC)cc12	105	i	-4	135*	i	7	173	38	108
CCN(CC(=O)Nc1ccc(NC(C)=O)cc1)C(=O)C(c1ccccc1)c1ccccc1	131*	i	98	105	i	0	88	3	96
CC(=O)OCCNc1cc(N2CCN(C)CC2)c2noc3c2c1C(=O)c1ccccc1-3	87	·	·	94	·	7	·	·	·
COc1ccc(NC(=O)COC(=O)c2cc(OC)c(OC)c(OC)c2)c([N+](=O)[O-])c1	84	i	-31	80	i	-22	·	·	·
O=C(CN1CCC(C(=O)c2ccc(F)cc2)CC1)Nc1ccccc1	104	i	-6	108	i	4	·	·	·
COc1ccc(-c2c(C)n([O-])c3c([n+]2=O)CCCCC3)cc1	135*	i	-5	104	i	-1	103	2	102
